# Assay outcomes as filed in PubChem.
# ALR inh = inhibitors of human sulfhydryl oxidase ALR; P55789; purified ALR, DTT oxidation, H2O2 HRP-luminol luminescence; inhibition, % (concentration not given with the values); actives 3.8% (n = 290,000);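 active = mean replicate inhibition above about 79%, with every replicate also reaching it, limit read from the data; inconclusive = only one of the two criteria met; inactive = mean below limit and not every replicate reaching it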
# Target sequence (P55789 whole entry, looked up): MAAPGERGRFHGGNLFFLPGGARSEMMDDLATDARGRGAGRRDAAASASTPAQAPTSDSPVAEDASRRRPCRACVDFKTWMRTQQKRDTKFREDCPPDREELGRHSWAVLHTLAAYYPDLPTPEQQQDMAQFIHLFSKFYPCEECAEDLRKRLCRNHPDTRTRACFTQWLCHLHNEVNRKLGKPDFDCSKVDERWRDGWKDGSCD
# Efflux pump mplx = blocks antifungal efflux pumps in multiplex yeast assay | actives 0.44% (n = 330,000) | S. cerevisiae Candida pump triplex, Nile Red efflux | AID 485275 | inhibition, % at 10 µM;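 active = plate passing quality check with inhibition over a set limit, or well fluorescence over plate mean plus 4 SD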;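 also: Nile Red retained in pooled yeast measured as flow cytometry median fluorescence; 0% = buffer negative control and 100% = Enniatin B positive control; higher means more Nile Red kept so more efflux inhibition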
# eIF4H inh = inhibitors of RNA binding by human eIF4H; Q15056; eIF4H fluorescence polarization binding assay; inhibition, % at 35 µM; actives 0.94% (n = 290,000); AID 2012;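 also: calls also rest on retests at 20 µM and on dose response follow-up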
# SUMO HTRF inh = blocks human SUMOylation mediated by UBC9; HTRF SUMOylation assay, SAE1/SAE2 + UBC9, in vitro; inhibition, % at 35 µM; P63279; actives 0.36% (n = 290,000); in the data active = inhibition above about 50%, passing the limit was not always enough; inconclusive = no clear call, values can overlap the other calls
# Target sequence (P63279 whole entry, looked up): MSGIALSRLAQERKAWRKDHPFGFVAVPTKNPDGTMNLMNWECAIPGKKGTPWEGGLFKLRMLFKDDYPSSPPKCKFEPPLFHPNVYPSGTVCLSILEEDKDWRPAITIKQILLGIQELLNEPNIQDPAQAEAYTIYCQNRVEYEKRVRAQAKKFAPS
# PABP polyA inh = blocks human PABP binding to poly(A) RNA. P11940. fluorescence polarization. inhibition, % at 35 µM. actives 1% (n = 290,000);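 also: calls also rest on retests at 20 µM and on dose response follow-up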
# MLLE-PAM2 inh = blocks PAM2 peptide binding to the PABP1 MLLE domain; P11940; GST-MLLE / FITC-PAM2 fluorescence polarization; inhibition, % at 20 µM; actives 0.36% (n = 360,000); in the data active = inhibition above about 35%, passing the limit was not always enough;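 also: plate controls were DMSO wells with GST-MLLE for no effect and wells lacking GST-MLLE protein for full effect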
# * hit, by the source's call; ? = inconclusive; . = no result given; + = active, no number. Sampled rows, rich in hits. Any-hit rate of the full collection: about 4.7%. Unless noted, no rule for the calls is given here.
SMILES,ALR inh,Efflux pump mplx,eIF4H inh,SUMO HTRF inh,PABP polyA inh,MLLE-PAM2 inh
COc1cc(-c2nnc(SCC(=O)c3cc(C)n(CC4CCCO4)c3C)o2)cc(OC)c1OC (stereo unspecified),.,0,70*,8,107*,-90
COC(=O)c1ccccc1S(=O)(=O)N1CCC(C(=O)OC(C)C(=O)N(C)Cc2ccccc2)CC1 (stereo unspecified),.,.,.,.,.,-61
O=C(C=C(C(=O)c1ccccc1)c1ccccc1)c1ccccc1,.,.,.,.,.,5
COc1cc(CNc2ccc3c(c2)CCC3)cc(OC)c1O,99*,-2,-2,17,4,27
Nc1ccc(Br)c2c1C(=O)c1ccccc1C2=O,-4,0,34,-44,44,.
Oc1ccc(Cc2ccc(Cl)cc2)c(O)c1,97*,0,-9,-4,0,4
O=C(c1nc2ccccn2c1CN1CCN(c2ccccc2O)CC1)N1CCCC1,99*,0,-7,17,-1,-3
CCc1nc(SCC(=O)Nc2nc3c(s2)CCCC3)c2ccccc2n1,99*,0,-8,-11,3,34
COc1ccc(Nc2ccccc2C(=O)O)cc1,99*,0,4,0,-7,-2
CC(C)C1C(=O)N(Cc2cn(CCC3OCCCO3)nn2)CCS(=O)(=O)N1Cc1ccc(-c2ccc(Cl)nc2)cc1 (stereo unspecified),.,.,.,.,.,-4
C#Cc1ccc([C@@H]2C=C(C(=O)OCC=C)O[C@H](OCc3ccc(CO)cc3)C2)cc1,-10,1,12,3,-1,1
Cc1ccc(SCC(=O)NCCN2C(=O)CSC2=O)cc1C,10,0,-7,6,3,-10
CCCC1c2ccc(C)n2CCN1C(=O)Nc1ccc(F)cc1 (stereo unspecified),-8,0,?,17,?,-16
COc1cccc(NC(=S)N(CCCN2CCCC2)Cc2ccco2)c1,.,0,+,7,50,7
Cc1ccc(CS(=O)Cc2ccc(C(=O)N3CCN(c4ccccc4)CC3)o2)cc1 (stereo unspecified),94*,0,0,-5,13,2
N#Cc1ccccc1OCc1cccc(S(=O)(=O)N2CCOCC2)c1,.,0,.,.,.,-2
N#CCC(C(=O)c1cccnc1)c1ccccc1 (stereo unspecified),.,.,.,.,.,-2
CCCCC(=O)Nc1ccccc1N1CCN(c2ccccc2)CC1,74,0,-2,-7,-12,6
CCCCC1=CC2=CC(=O)C(C)(OC(=O)CC)C(=O)C2=CN1Cc1ccco1 (stereo unspecified),-7,0,70*,12,64*,6
CC1(OC(=O)CCc2ccccc2)C(=O)C=C2C=C(c3ccc(C#N)cc3)N(CCc3c[nH]c4ccccc34)C=C2C1=O (stereo unspecified),1,0,-3,8,4,-10
O=c1cc(-c2ccccc2)nc(SCc2ccc(F)cc2)[nH]1,.,0,+,25,79,-5
CCC(C)NC(=O)c1ccccc1NC(=O)c1ccc(CSc2ccc(C)cc2)cc1 (stereo unspecified),99*,0,6,-7,-3,5
CC(=O)c1cccc(NC(=O)CSCc2ccccc2)c1,97*,0,0,10,3,13
CCOc1ccc(-c2nc(CSCC(=O)NCCN3CCOCC3)c(C)o2)cc1,99*,0,-6,-2,-6,-3
FC(F)(F)c1cnc(-c2cnc3c(-c4ccc(Cl)cc4)cnn3c2)c(Cl)c1,-1,0,0,-7,6,9
SMILES,ALR inh,Efflux pump mplx,eIF4H inh,SUMO HTRF inh,PABP polyA inh,MLLE-PAM2 inh
Cc1cc(NC(=O)CSc2c3c(nc4ccccc24)CCC3)no1,98*,0,2,19,-2,18
CN(C)c1ccc(CNC(=O)CC[C@H]2O[C@@H](n3cnc4c(NC(=O)c5ccccc5)ncnc43)[C@H](O)[C@@H]2O)cc1,.,.,.,.,.,-3
CN(C[C@H](Cc1ccccc1)N(CCN(CCc1ccccc1)N=O)N=O)N=O,-3,0,-8,9,57*,-9
Cc1cccc(-n2ccc(=O)c(C(=O)Nc3ccc(S(=O)(=O)Nc4nccs4)cc3)n2)c1,2,0,41,4,16,3
Cc1ccc(N2C(=O)CS/C2=N\C(=S)Nc2ccccc2)cc1,90*,0,-4,15,-1,-104
C[C@@H]1CCCCCCCCC(=O)OCCN[C@H](C)CCCCCCCCC(=O)OCCN[C@H](C)CCCCCCCCC(=O)OCCN1,-3,0,.,.,.,8
